Compound activity (PubChem BioAssay)
The list is not random: actives were taken first. Their share in the collection is about 9.9%.
MCF10A rereplic = induces DNA re-replication in MCF 10a normal breast cells. Potency, µM (titrated, usually from 46.1 µM), for the others: top-dose activity, positive = re-replication, hits mostly activators. hit rate 2.9% among 350,000. AID 624296. MCF 10A DNA re-replication, Hoechst nuclear intensity, 48 h; note: potency is the fitted concentration of half-maximal effect; % of control where 0% means no effect; nearly all actives have a fitted effect of over 50% in size
KB-V1 MDR tox = KB-V1 MDR subline cytotoxicity | AID 1347076 | KB-V1 MDR cells viability, CellTiter-Glo, 72 h | hit rate 3.4% among 400,000 | Potency, µM (titrated, usually from 46.1 µM), hits mostly cytotoxic; note: potency is the fitted concentration of half-maximal effect; % is set by controls: 0 for no effect and ±100 for the full control effect; nearly all actives have a fitted effect of over 60% in size
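KB-V1 MDR subline cells in DMEM (phenol-red free, 10% FBS) exposed to compounds in qHTS concentration series for 72 h at 37 degrees C. Viability read by CellTiter-Glo luminescence; concentration-effect curves fitted after normalization and correction.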
SW480 rerep = induces DNA re-replication in SW480 colon adenocarcinoma cells. hit rate 1.8% among 340,000. Potency, µM (series often up to 46.1 µM), for the others: at the highest dose re-replication activation, hits mostly activators. AID 624297. SW480 DNA re-replication, Hoechst DNA content imaging, 48 h; note: potency is the fitted concentration of half-maximal effect; % of control where 0% means no effect; nearly all actives have a fitted effect of over 55% in size
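Image-based read-out: total Hoechst fluorescence of nuclei (405 nm excitation, 500-530 nm emission), with hits raising the fraction of high-intensity nuclei. SW480 colon cells incubated 48 hr with compounds at 37 C.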
KB-3-1 cytotox = KB-3-1 parental cell cytotoxicity. Potency, µM (top dose mostly 46.1 µM), actives largely listed as cytotoxic. hit rate 1.4% among 400,000. KB-3-1 viability, CellTiter-Glo ATP luminescence, 72 h; note: potency is the fitted concentration of half-maximal effect; % is set by controls: 0 for no effect and ±100 for the full control effect; nearly all actives have a fitted effect of over 60% in size
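KB-3-1 parental drug-naive adenocarcinoma cells in DMEM/10% FBS, incubated 72 h at 37 C with pin-transferred compounds across a concentration series. Viability by CellTiter-Glo luminescence; concentration-response curves fitted after normalization.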
IL1B secr inh = inhibitors of inflammasome signaling (IL-1 beta secretion) | activity change, % at 57.5 µM | hit rate 4.7% among 360,000 | THP-1 LPS/ATP IL-1B secretion, AlphaLISA, 16 h; hits give low values | AID 743279; in the data active = activity change below about -50%; inconclusive = mostly about -30% to -49%; note: % is set by controls: 0 for no effect and ±100 for the full control effect
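THP-1 cells pretreated 1 hr with compounds (up to 57.5 uM final), then stimulated with LPS (250 ng/mL final) plus ATP (1.25 mM final); secreted IL-1B measured by AlphaLISA after 16 hr, decreased signal indicating inhibition.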
* = called active by the depositor; i = inactive; ? = inconclusive; . = not tested or not shown; [ ] = dose if it differs, or a comment. Unless noted, calls come from the whole dose curve; as a rule, active = well fitted curve in the direction sought with a large enough effect; inconclusive = small, poorly fitted or top-dose-only effect, or another doubt; inactive = no such curve, though single readings can be large; an effect the other way counts as inactive or inconclusive.

SMILES	MCF10A rereplic	KB-V1 MDR tox	SW480 rerep	KB-3-1 cytotox	IL1B secr inh
CN(C)CCC(C(=O)c1ccccc1)c1ccccn1 (stereo unspecified)	1%	i	0%	i	9
CCN(c1ccccc1)S(=O)(=O)c1ccc(Cl)c(NC(=O)CN(C)C2CCN(C)CC2)c1	?	i	?	?	-55*
C=CCn1cc(/C=N/Nc2nc3ccccc3[nH]2)c2ccccc21	?	?	20%	i	-95*
O=C(CSc1ccccc1C(=O)O)NCC1CCCCC1	-2%	i	-4%	i	0
CCOC(=O)c1sc(NC(=O)CSc2nnc(C(C)C)n2C)nc1C	4%	23µM*	-9%	i	-1
COc1ccc(NC(=O)CS(=O)CC(=O)N2CCN(C3CCCC3)CC2)cc1 (stereo unspecified)	19%	i	-2%	i	4
CCOc1ccccc1NC(=O)N1CCc2c(sc3c2CCCC3)C1c1ccccc1 (stereo unspecified)	.	i	.	i	.
O=C(NC1CC1)c1sc2ccccc2c1Cl	2%	i	-8%	i	?
Cc1cccc(C(=O)N2CCC(c3nc(-c4ccc(S(=O)(=O)N5CCOCC5)cc4)no3)CC2)c1	4%	i	3%	i	-53*
COc1ccc(Cl)cc1NC(=O)NCc1cccnc1	9%	i	4%	i	-16
Cc1cc(C)c2nc(N(CCN(C)C)C(=O)c3ccc4ccccc4c3)sc2c1	-3%	?	-28%	i	0
Cc1ccc(S(=O)(=O)ON2C(=O)c3cccc4cccc(c34)C2=O)cc1	-1%	i	-17%	i	35
Cc1c(/C=N/Nc2nc3ccccc3[nH]2)c2ccccc2n1C	16µM*	?	?	?	-99*
CCCCCCCCn1c(=O)c(C(=O)OCC)c(O)c2ccccc21	?	i	-1%	i	14
O=C(CSc1nnc(-c2ccc(F)cc2)c2ccccc12)Nc1ccccc1	-4%	i	3%	i	-61*
c1ccc(-c2nnc3nc(N4CCCCC4)nc(N4CCCCC4)n23)cc1	4%	18µM*	2%	?	-10
Cc1ccc(N2CC(C(=O)Nc3nccs3)CC2=O)cc1Cl (stereo unspecified)	8%	7.3µM*	18%	?	-24
Cc1ccc(S(=O)(=O)C2(C(=O)N3CCN(C4CCCCC4)CC3)CC2)cc1	22%	16µM*	19%	i	-9
COc1cc(/C=N\Nc2nc(-c3ccc(C)cc3)c(NC(C)=O)s2)ccc1O	1%	i	-11%	i	-62*
COc1ccc(C2CC(c3ccccc3)=NN2C(=O)CCC(=O)O)cc1 (stereo unspecified)	5%	i	-2%	i	-4
CCCOC(=O)c1ccc(Nc2nc3ccccc3nc2-n2nc(C)cc2C)cc1	.	i	.	i	.
CCOc1ccc(CC(=O)NNC(=S)NC)cc1	1.3µM*	i	-56%	i	.
CCCSc1nc2cc(OC)c(OC)cc2c(=N)n1CCCN1CCOCC1	6%	?	12%	i	-52*
Cc1ccccc1NC(=O)CN1C(=O)NC(C)(c2ccc3c(c2)OCO3)C1=O (stereo unspecified)	-3%	i	-3%[9.22 µM]	i	-4
C/C(=N/Nc1cc(-c2ccccc2)nc(-c2ccccc2)n1)c1ccc(O)cc1	18µM*	18µM*	-2%	?	-105*
SMILES	MCF10A rereplic	KB-V1 MDR tox	SW480 rerep	KB-3-1 cytotox	IL1B secr inh
Cc1ccc(-c2[nH]ncc2/C=N/n2c(COc3ccccc3C)nc3ccccc3c2=O)cc1	5.8µM*	?	?	?	-99*
Cn1c(=O)c2cc(NC(=O)NCc3ccccc3)ccc2n1Cc1ccc(Cl)cc1	.	i	.	i	42
COc1cc(/C=C/C(=O)c2ccc(NS(=O)(=O)c3ccc(C)cc3)cc2)cc(OC)c1O	18µM*	i	?	?	-103*
CCOc1ccc2[nH]c(=O)c(CN(CCN3CCCC3)C(=S)Nc3ccccc3OCC)cc2c1	?	i	-25%	?	-101*
O=C(Nc1ccccc1SC(=O)c1ccccc1)c1ccccc1	.	i	.	i	20
Cc1nc(Cl)sc1C(=O)Nc1ccc(C(C)(C)C)cc1	11%	i	?	i	-91*
O=C1c2cccc3cccc(c23)C(=O)N1CC1CCN(CC(O)COc2ccc3ccccc3c2)CC1 (stereo unspecified)	?	i	?	?	-95*
[O-][n+]1c2ccccc2[n+]([O-])c2cc(O)ccc21	-8%	i	3%	i	0
Cc1cc(C)n2nc(C(=O)OCCOc3ccc(F)cc3)nc2n1	-10%	i	-4%	i	-50*
Cc1cc2oc(=O)c(CC(=O)NCCCN(C)C)c(C)c2c2occ(C(C)(C)C)c12	?	?	9.2µM*	?	-98*
Nc1nnn(-c2ccccc2)c1-c1ccccc1	-1%	i	15µM*	i	6
CC(C)(CO)NCc1cccs1	1%	i	1.3µM*	?	7
Cc1ccc(C)c(OCC(O)CN2CCN(CCN3C(=O)c4cccc5cccc(c45)C3=O)CC2)c1 (stereo unspecified)	?	?	?	16µM*	-102*
CCC(C)NCCOCCOc1ccc(Cl)c(C)c1C (stereo unspecified)	20%	?	?	?	-9
CCCCNC(=O)c1ccc2c(c1)N=C(CC)c1ccccc1S2	.	18µM*	.	?	.
O=C(Cc1ccccc1)Nc1cc2c(cc1Cl)OCCCO2	8%	i	0%	i	-7
Cc1nn(Cc2ccccc2)c(Cl)c1/C=N/NC(=O)CNc1cccc(C(F)(F)F)c1	?	9.2µM*	-3%	i	-28
NC(=O)N/N=C/C=C/c1ccc(F)cc1	-29%	i	-11%	i	.
COc1ccc(C(C)=O)cc1CSc1nc2ccccc2c(=O)n1-c1ccccc1	23%	i	0%	i	0
COc1ccc2oc(=O)c(-c3csc(Nc4cccc(O)c4)n3)cc2c1	23µM*	?	?	i	-79*
Cc1ccccc1S(=O)(=O)NC(=O)C1(C)CCN1C(=O)C1(c2ccccc2)CC1 (stereo unspecified)	.	i	.	i	-5
COC(=O)CCN1CCC2CC1c1cc(N3CCCCC3)ccc12 (stereo unspecified)	.	i	.	i	3
Clc1ccc2nc(CSc3nnc(-c4c[nH]c5ccccc45)o3)cn2c1	8%	i	-3%	i	6
